This is a sample that favours compounds with a hit; in the whole collection about 19% have one here.
BCR signal inh: chronic active BCR signaling inhibition; Potency, µM (highest dose often 46.1 µM), for inactives: at the top dose activity change, negative = inhibition, hits mostly inhibitors; hit rate 0.05% among 340,000; ABC-DLBCL IkBa-CBG/CBR reporter, luminescence ratio, 4 h; active = well fitted inhibition curve with a large enough effect in the signal ratio, with a control signal flat, not every such curve was filed as active; inconclusive = small, poorly fitted or top-dose-only effect, or effect the other way, or a change in a side signal; the % refers to the signal ratio;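 note: potency is the fitted concentration of half-maximal effect; plate controls were basal doxycycline-induced cells for no effect and cells given 10 µM MG132 for full effect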
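Concentration-response series (up to 46 uM) were applied to TMD8 dual-reporter cells for 4 h at 37C with doxycycline. Green/red ratio, after filter-overlap correction, defined %Activity; red signal alone was normalised to basal cells and zero luminescence.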
TDP1 cell CPT: growth inhibition of DT40 Tdp1-/-;hTDP1 cells with camptothecin (screen for TDP1 inhibitors) | chicken DT40 Tdp1-/-;hTDP1 cells + 20 nM CPT, ATP luminescence, 48 h | Potency, µM (doses to about 46.2 µM), inactives show top-dose activity change, negative = growth inhibition, actives largely listed as inhibitors | hit rate 12% among 420,000 | AID 686979; note: potency is the fitted concentration of half-maximal effect; % is set by controls: 0 for no effect and ±100 for the full control effect; nearly all actives have a fitted effect of over 55% in size
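Chicken DT40 Tdp1-/- cells complemented with human TDP1, 400 cells/well, exposed to compounds plus 20 nM camptothecin for at least 48 h at 37 C; viability read as ATP content by CellTiter-Glo luminescence.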
MCF10A rereplic: induces DNA re-replication in MCF 10a normal breast cells; hit rate 2.9% among 350,000; AID 624296; MCF 10A DNA re-replication, Hoechst nuclear intensity, 48 h; Potency, µM (highest dose often 46.1 µM), for inactives: at the top dose activity, positive = re-replication, usual class: activators; note: potency is the fitted concentration of half-maximal effect; % of control where 0% means no effect; nearly all actives have a fitted effect of over 50% in size
SW480 rereplic: induces DNA re-replication in SW480 colon adenocarcinoma cells; Potency, µM (titrated, usually from 46.1 µM), for inactives: at the highest dose re-replication activation, actives largely listed as activators; hit rate 1.8% among 340,000; SW480 DNA re-replication, Hoechst DNA content imaging, 48 h; note: potency is the fitted concentration of half-maximal effect; % of control where 0% means no effect; nearly all actives have a fitted effect of over 55% in size
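Compounds, transferred as 23 nL by pin tool, were incubated with cells for 48 hr; DNA content per nucleus was then quantified by Hoechst staining and fluorescence plate imaging.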
DT40 TDP1 no CPT: qHTS for Inhibitors of human tyrosyl-DNA phosphodiesterase 1 (TDP1): qHTS in cells in absence of CPT; DT40 Tdp1-/- hTDP1 cells, no CPT, ATP luminescence, 48 h; Potency, µM (highest dose often 46.2 µM), without a hit: at the highest dose activity change, negative = growth inhibition, hits mostly inhibitors; hit rate 15% among 420,000; AID 686978, 2013; note: potency is the fitted concentration of half-maximal effect; % is set by controls: 0 for no effect and ±100 for the full control effect; nearly all actives have a fitted effect of over 55% in size
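Growth of hTDP1-complemented DT40 Tdp1-knockout cells is measured by ATP luminescence after at least 48 hr compound exposure at 37 °C, with DMSO substituting for the 20 nM CPT used in the parallel screen.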
IL1B secr inh: inhibitors of inflammasome signaling (IL-1 beta secretion); THP-1 LPS/ATP IL-1B secretion, AlphaLISA, 16 h; hits give low values; activity change, % at 57.5 µM; hit rate 4.7% among 360,000; in the data active = activity change below about -50%; inconclusive = mostly about -30% to -49%; note: % is set by controls: 0 for no effect and ±100 for the full control effect
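THP-1 cells pretreated 1 hr with compounds (up to 57.5 uM final), then stimulated with LPS (250 ng/mL final) plus ATP (1.25 mM final); secreted IL-1B measured by AlphaLISA after 16 hr, decreased signal indicating inhibition.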
* marks the source's active call; other numbers are inactive results; ? = inconclusive; . = no result shown; [ ] = another dose, or the depositor's remark. Unless noted, calls come from the whole dose curve; as a rule, active = well fitted curve in the direction sought with a large enough effect; inconclusive = small, poorly fitted or top-dose-only effect, or another doubt; inactive = no such curve, though single readings can be large; an effect the other way counts as inactive or inconclusive.

SMILES	BCR signal inh	TDP1 cell CPT	MCF10A rereplic	SW480 rereplic	DT40 TDP1 no CPT	IL1B secr inh
O=C(NCCNc1ccc([N+](=O)[O-])cc1)c1ccco1	15%	-10%	1%	-8%	-24%	-7
Cc1cccc(C)c1-n1nnnc1C(c1ccnc2ccccc12)N(CCC#N)Cc1ccccc1 (stereo not drawn)	.	13µM*	.	.	10µM*	-1
O=C1CN(C(=O)c2cc3ccccc3oc2=O)C(c2ccc(F)cc2)c2cc(Br)ccc2N1 (stereo not drawn)	3%	13µM*	2%	-5%	?	1
COc1ccc(-n2c(Cc3cc(=O)[nH]c(=O)[nH]3)nnc2SCc2ccccc2)cc1	-1%	-1%	-1%	-5%	2%	-1
Clc1ccc(C2=CSC3=NCCN23)c(Cl)c1	.	4%	9%	-98%	-10%	-51*
CC(=O)Nc1ccc(OC(=O)N2CCCC2)cc1	-1%	11%	2%	-7%	2%	-2
Cc1cc(C)n(C(=O)CSc2nc3ccccc3o2)n1	6%	-6%	14%	-2%	-1%	18
Cc1c(CCOC(=O)CC23CC4CC(CC(C4)C2)C3)sc[n+]1CC(=O)c1ccccc1	-8%	21µM*	?	-12%	15µM*	?
CCCCCc1ccc(OCCCC[n+]2ccc(C)cc2)c(CCCCC)c1	?	1µM*	28%	21%	0.46µM*	-100*
Cc1noc2ncnc(NCCc3ccccc3)c12	.	7.3µM*	.	.	6.5µM*	.
COCCn1c(N)c(C(=O)NCc2cccs2)c2nc3ccccc3nc21	6%	-21%	8.2µM*	?	-5%	?
C=CCN(C(=O)CN1CCCCC1)c1nc(-c2ccccc2)cs1	9%	?	?	-6%	?	-13
COc1cc(OC)c(/C=N/NC(=O)c2ccc(Cn3nc([N+](=O)[O-])cc3C)cc2)c(OC)c1	2%	1%	-6%	-4%	-4%	-14
COc1ccc(-n2c(CNC(=O)c3ccccc3C(F)(F)F)nnc2SC)cc1	.	6%[9.04 µM]	.	.	-9%	.
COc1ccc(NS(=O)(=O)c2ccc(F)c(F)c2F)cc1S(=O)(=O)N1CCOCC1	-1%	-11%	-3%	2%	23%	11
COc1ccc(NC(=S)N/N=C/c2ccc(F)cc2)cc1OC	?	?	-47%	?	?	-2
CCOCCn1c(=NC(=O)c2ccc3c(c2)OCCO3)sc2cc(OCC)ccc21	.	?	.	.	15µM*	.
Cc1ccc(C(=O)N2CCN(Cc3nc4sc5c(c4c(=O)[nH]3)CCCC5)CC2)cc1	2%	29µM*	0%	-4%	21µM*	9
Cc1cccc(C(=O)Nc2nc3c(s2)CCCC3)c1	.	?	.	.	18µM*	.
CCOC(=O)c1c(NC(=O)COC(=O)c2ccc(Cl)nc2)sc(C)c1C	.	-13%	.	.	-23%	19
Cc1ccc(Cn2ccc(NC(=O)c3nn(C)cc3[N+](=O)[O-])n2)cc1	?	23%	13µM*	12µM*	-23%	-101*
COc1cccc(C2c3[nH]c4ccccc4c3CCN2Cc2ncc[nH]2)c1 (stereo not drawn)	-1%	1%	13%	6%	-19%	-29
COc1cccc(NC(=O)Cn2c(=O)n(Cc3ccc(C(=O)NCc4ccc5c(c4)OCO5)cc3)c(=O)c3ccccc32)c1	.	-8%	.	.	-17%	.
CCN(CC)c1ccc2cc(-c3nc4ccccc4n3C)c(=O)oc2c1	?	0.65µM*	?	0.58µM*	1.2µM*	33
COc1ccc(-c2nc3scc(CCNS(=O)(=O)c4cccs4)n3n2)cc1	?	21µM*	.	.	18µM*	.

Source: PubChem BioAssay (National Center for Advancing Translational Sciences (NCATS))
